Source: PubChem (several laboratories)
PostGolgi ctrl: growth inhibition of yeast control strain, primary screen, counter-screen for post-Golgi transport modulator project; efflux-deficient yeast background strain, growth absorbance A615, 16 h; inhibition, % at 10 µM; actives 5% (n = 98,000); AID 738, 2007
CYP2C9 activ: human CYP2C9 activators, primary screen, biochemical, luminescence. recombinant CYP2C9, luciferin-H conversion; active compounds read high; factor 1 = untreated enzyme, 0 = blocked. activation factor at 5 µM. actives 1.4% (n = 96,000). AID 1024, 2008;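 active = activation factor of 2 or more for CYP2C9 at a 5 µM dose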;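 note: 0 = sulfaphenazole-blocked wells and 1 = vehicle-only wells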
Target sequence (P11712 whole entry, looked up): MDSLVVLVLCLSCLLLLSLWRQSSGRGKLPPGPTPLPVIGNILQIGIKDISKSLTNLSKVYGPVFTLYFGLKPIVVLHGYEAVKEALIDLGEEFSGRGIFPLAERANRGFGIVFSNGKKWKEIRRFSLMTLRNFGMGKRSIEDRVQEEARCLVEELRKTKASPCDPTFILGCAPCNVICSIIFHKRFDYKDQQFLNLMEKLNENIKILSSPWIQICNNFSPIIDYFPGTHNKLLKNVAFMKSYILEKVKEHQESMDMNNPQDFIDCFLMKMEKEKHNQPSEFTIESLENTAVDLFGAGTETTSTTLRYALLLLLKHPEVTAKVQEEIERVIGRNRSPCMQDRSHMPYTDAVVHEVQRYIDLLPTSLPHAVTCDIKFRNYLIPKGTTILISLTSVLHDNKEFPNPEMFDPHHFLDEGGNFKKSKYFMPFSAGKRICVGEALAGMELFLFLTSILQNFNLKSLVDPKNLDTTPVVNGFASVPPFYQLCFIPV
PostGolgi yeast: phenotypic screen on post-Golgi transport, primary screen. post-Golgi transport phenotypic cell assay. inhibition, % at 10 µM. actives 0.9% (n = 98,000). AID 739, 2007;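 note: yeast cells grown in 1536-well plates; yeast grown about 18 h at 30C before absorbance read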
CYP2C19 activ: human CYP2C19 activators, primary screen, biochemical, luminescence | Cytochrome P450 2C19 (Homo sapiens), P33261 | 96,000 tested, under 10 active | AID 1025, 2008 | activation factor at 5 µM | recombinant CYP2C19, luciferin-H EGE luminescence; active compounds read high; 0 = fully inhibited enzyme, 1 = untreated enzyme;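 active = activation factor of at least 2 at 5 µM in the primary screen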;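 note: 0 = wells with 2.5 mM tranylcypromine and 1 = vehicle-only wells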
CYP2C9 inhib: blockers of cytochrome P450 2C9 activity – biochemical, luminescence, ADME assay, primary screen. P11712. CYP2C9 Supersomes, luciferin-H conversion. inhibition, % at 5 µM. actives 20% (n = 96,000). AID 777, 2007;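 active = blocking of liver enzyme CYP2C9 beyond about 50% at 5 µM, limit read from the data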
CYP2C19 inhib: blockers of cytochrome P450 2C19 activity – biochemical, luminescence, ADME assay, primary screen. P33261. CYP2C19 Supersomes, luciferin-H EGE luminescence, 30 min. inhibition, % at 5 µM. actives 21% (n = 96,000). AID 778, 2007;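 active = CYP2C19 inhibition above a set limit at 5 µM in the primary screen, cut at about 50% in these data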;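 note: plate controls were negative control wells for no effect and 2.5 mM tranylcypromine positive control for full effect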
Active calls of the source: *; . = no result shown. Most compounds without a hit are left out; they make up all but 32% or so of the library. Cut-off read from the data, not from the text of the source, unless noted: active = inhibition above about 30%; inactive = the rest.

SMILES | PostGolgi ctrl | CYP2C9 activ | PostGolgi yeast | CYP2C19 activ | CYP2C9 inhib | CYP2C19 inhib
CCCNS(=O)(=O)c1ccc(CCC(=O)N2CCOCC2)cc1 | 5 | 0.9 | -7 | 1 | 11 | 2
COc1ccc(-n2nnnc2SCC(=O)c2cccc(OC)c2)cc1 | 12 | 0.7 | 11 | 0.7 | 27 | 27
Cc1cc(C)c2c(n1)nn1c(NCCCn3ccnc3)cc(C)nc21 | . | 0 | . | 0.3 | 96* | 69*
COc1ccc(Br)cc1CNC(=O)CCc1nc(-c2ccccc2F)no1 | 28 | 0.4 | 0 | 0.3 | 57* | 65*
COc1cc([N+](=O)[O-])ccc1NC(=O)CCCOc1cccc(C)c1 | 17 | 0.8 | -11 | 0.6 | 19 | 38
Cc1[nH]nc2c1C(c1ccc(F)cc1)C1=C(CC(C)(C)CC1=O)N2 (stereo not given) | 29 | 0.8 | -3 | 0.7 | 19 | 26
CCOC(=O)C1CCN(c2c(NCCN3CCN(c4ccccc4)CC3)c(=O)c2=O)CC1 | 7 | 1 | 3 | 1 | -4 | -1
CCCCCCCC(=O)NNC(=O)Cc1ccccc1 | -4 | 1 | -2 | 0.8 | 2 | 21
Cc1noc(C)c1Cn1nc(C(=O)O)c2ccccc2c1=O | 21 | 0.2 | -12 | 0.6 | 80* | 36
CCCn1c(NC(=O)c2ccc(C)cc2)nc2ccccc21 | 0 | 1.1 | -8 | 0.7 | -8 | 32
Cc1onc(-c2ccccc2)c1C(=O)N1CCCN(C(=O)c2c(-c3ccccc3)noc2C)CC1 | 8 | 0.9 | 0 | 0.9 | 12 | 7
Cc1ccc(C)c(/C=N/NC(=S)NCCc2ccccc2)c1 | 6 | 0.9 | 0 | 1 | 9 | 0
Cc1cc(Cl)ccc1Oc1nc(-c2ccccc2)ncc1S(C)(=O)=O | 7 | 0.9 | 4 | 1 | 7 | 4
CCSc1nnc(NC(=O)CSc2nccn2-c2cccc(C)c2C)s1 | 17 | 0.3 | -5 | 0.7 | 70* | 35
CC(C)OC(=O)CSc1nnc(-c2ccc(C(C)(C)C)cc2)n1N | -5 | 1.2 | -2 | 1.2 | -18 | -21
CS(=O)(=O)N(CC(=O)Nc1cccc(F)c1)Cc1ccccc1 | -8 | 0.2 | 7 | 0.1 | 82* | 91*
Nc1cccc(-n2nncc2-c2ccc(Cl)cc2)c1 | 7 | 0.8 | -6 | 0.2 | 16 | 77*
CCCSc1nc2c(cnn2-c2ccccc2)c(=O)[nH]1 | 33* | 1.2 | 8 | 0.9 | -22 | 11
CCOC(=O)c1c(-c2ccc(C)o2)csc1NC(=O)CN1CCOCC1 | -2 | 0.3 | 16 | 0.5 | 72* | 54*
CCn1c2ccccc2c2cc(NC(=O)CSc3nnc(-c4ccc(OC)cc4)n3N)ccc21 | -3 | 0.8 | -5 | 0.8 | 24 | 18
CCC(C(=O)Nc1cccc(C(F)(F)F)c1)c1ccccc1 (stereo not given) | 23 | 0.3 | -5 | 0.4 | 71* | 56*
CC(C)(C)Nc1cccccc1=O | 18 | 1.3 | 1 | 1 | -29 | 2
CCOC(=O)Cc1csc(NC(=O)CCCN2C(=O)c3ccccc3C2=O)n1 | 6 | 0.5 | -8 | 0.9 | 53* | 13
COc1ccc2c(c1)C1NC(=S)NC(C)(O2)C1C(=O)Nc1ccccc1C (stereo not given) | 1 | 1 | 2 | 1 | 1 | 4
O=C(NNc1ccc([N+](=O)[O-])cc1)C12CC3CC(CC(C3)C1)C2 | 13 | 1.1 | -6 | 0.9 | -6 | 8
N#Cc1c(N)oc(-c2ccco2)c1-c1ccco1 | 2 | 0.4 | 3 | 0.8 | 64* | 22
Cc1cccc(NS(=O)(=O)c2ccc3c(c2)OCCO3)c1 | -1 | 0.8 | 16 | 0 | 18 | 100*
Cc1ccc(CC2CC(=O)N(Cc3ccco3)C2=O)cc1 (stereo not given) | -6 | 0.4 | -1 | 0.1 | 55* | 88*
c1ccc2[nH]c(CN3CCCCCC3)nc2c1 | 14 | 1 | 7 | 0.4 | -5 | 64*
